# Many of the other results were omitted from the sample, so hits are more common in it than they were.
# ERp5 inh: blocks human ERp5 reductase activity on insulin; inhibition, % at 9.99 µM; ERp5 insulin aggregation, absorbance 650 nm, 90 min; AID 651711; Q15084; hit rate 0.05% among 350,000;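 active = mean replicate inhibition above about 25%, with every replicate also reaching it, limit read from the data, passing the limit was not always enough; inconclusive = only one of those two criteria met; inactive = neither criterion met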
# HDAC3 inhib: blocks human histone deacetylase 3; recombinant HDAC3, fluorogenic peptide/trypsin coupled, fluorescence; inhibition, % at 8.3 µM; hit rate 0.15% among 320,000; AID 2718; in the data active = inhibition above about 26%, passing the limit was not always enough; inconclusive = no clear call, values can overlap the other calls
# ERAP1 HTS inh: ERAP1 (human) enzyme inhibition; inhibition, % at 10.7 µM; recombinant ERAP1, Leu-AMC fluorescence, 60 min; hit rate 0.15% among 340,000;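 active = mean replicate inhibition of at least 30%, or all replicates individually reaching that 30% level; inactive = mean below 30% and not every replicate reaching it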
# SIRT5 inh: inhibitors of human sirtuin-5 desuccinylase; inhibition, % at 15 µM; Purified SirT5, succinyl-peptide AMC, trypsin-coupled fluorescence; AID 652115; hit rate 1.1% among 330,000; in the data active = inhibition above about 15%; inconclusive = no clear call, values can overlap the other calls
# Target sequence (Q9NXA8 whole entry, looked up): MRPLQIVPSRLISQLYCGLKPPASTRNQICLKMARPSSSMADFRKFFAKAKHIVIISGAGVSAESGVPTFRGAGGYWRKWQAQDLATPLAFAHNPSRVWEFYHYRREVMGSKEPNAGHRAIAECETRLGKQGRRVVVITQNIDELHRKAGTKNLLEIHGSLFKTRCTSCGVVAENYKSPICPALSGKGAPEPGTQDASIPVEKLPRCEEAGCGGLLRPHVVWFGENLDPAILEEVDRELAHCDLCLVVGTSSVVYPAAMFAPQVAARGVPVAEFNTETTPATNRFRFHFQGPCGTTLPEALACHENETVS
# PDI inh: blocks human protein disulfide isomerase activity; inhibition, % at 10 µM; P07237; AID 588391; PDI insulin aggregation turbidity, A650, 90 min; hit rate 0.052% among 350,000;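 active = mean inhibition across replicates of 30% or more, whatever share of single replicates reach that level; inconclusive = mean inhibition below 30% while every single replicate reaches 30%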
# Hits are given with their value; . = inactive; ? = inconclusive; / = not tested or not shown.
SMILES,ERp5 inh,HDAC3 inhib,ERAP1 HTS inh,SIRT5 inh,PDI inh
O=C(NNC(=O)c1cccs1)c1ccncc1,.,.,.,22,.
COc1ccc(C2CC(=O)N3CN(c4ccc(C)c(Cl)c4)CSC3=C2C#N)cc1 (stereo not drawn),.,51,.,.,/
C[C@@H]1CN([C@@H](C)CO)C(=O)Cc2cc(NS(=O)(=O)c3ccccc3)ccc2O[C@H]1CN(C)Cc1ccc(Cl)c(Cl)c1,.,/,.,20,/
C[C@@H]1CN([C@@H](C)CO)C(=O)c2cc(NC(=O)C3CC3)ccc2O[C@H]1CN(C)Cc1ccncc1,.,/,.,.,/
Nc1ccccc1SC(CC(=O)c1ccccc1)c1cccc([N+](=O)[O-])c1 (stereo not drawn),.,/,.,.,56
C=CCn1nnnc1SCC(=O)Nc1cccc(C(F)(F)F)c1,.,.,103,.,.
C[C@@H]1CN([C@H](C)CO)C(=O)Cc2cc(NS(=O)(=O)c3ccccc3)ccc2O[C@H]1CN(C)Cc1ccc(-c2ccccc2)cc1,.,/,.,15,/
CC(C)OC(=O)N(C)C[C@@H]1OCc2cn(nn2)CCCC(=O)N([C@@H](C)CO)C[C@@H]1C,.,/,.,16,/
COc1cc2c(C(=O)N3CCN(c4ccccc4F)CC3)cn(C)c(=O)c2cc1OC,.,44,.,.,.
CO[C@@H]1CN(C)C(=O)c2ccc(NC(=O)c3ccc4c(c3)OCO4)cc2OC[C@@H](C)N(CCC(F)(F)F)C[C@@H]1C,.,/,.,.,/
CCNC(=O)C[C@H]1CC[C@@H]2[C@@H](COc3ccc(NC(=O)Nc4c(C)noc4C)cc3C(=O)N2C)O1,.,/,.,.,/
COc1ccccc1C#Cc1ccc([C@@H]2[C@@H](CO)N3CCCCN(CCC(F)(F)F)C[C@@H]23)cc1,.,/,.,.,/
C#CCOCCOCCOCCNc1nc(N2CCN(C(=O)[C@H](CCC(=O)O)n3cc(C(N)CC(C)C)nn3)CC2)nc(N2CCN(C(=O)[C@H](Cc3cc4ccccc4[nH]3)n3cc(C(N)CC(C)C)nn3)CC2)n1 (stereo partly drawn),/,.,/,/,36
C[C@@H]1CCCCO[C@H](CN(C)C(=O)NC2CCCCC2)[C@H](C)CN([C@@H](C)CO)C(=O)c2cc(NC(=O)Cc3ccccc3)ccc2O1,.,/,.,.,/
O=c1[nH]c(=S)[nH]c2c1C(c1ccc(Br)cc1)c1c([nH]c(=S)[nH]c1=O)O2,.,.,.,67.1,.
COc1ccc2cc3cc(C(=O)N4CCCCC4C)oc3nc2c1 (stereo not drawn),.,.,.,18,.
O=C(N/N=C/c1ccc(OC(F)F)cc1OC(F)F)c1ccc(Br)cc1,/,.,/,/,.
Nc1c(/C=C2/C=CC(=O)C(O)=C2)c(=O)nc2sc(CC(=O)N3CCOCC3)nn12,.,/,.,34,.
O=C(COC(=O)c1ccc2c(c1)OCO2)Nc1ccccc1,.,.,.,.,.
O=C(CCN1CCCCC1)NCC[C@@H]1CC[C@@H](NC(=O)Nc2ccc(Cl)cc2)[C@H](CO)O1,.,/,.,.,/
Cc1ccc(S(=O)(=O)N(C)C[C@@H]2Oc3cc(C#Cc4ccncc4)ccc3S(=O)(=O)N([C@@H](C)CO)C[C@@H]2C)cc1,.,/,.,16.1,/
O=C(O)CSc1ncnc2nc[nH]c12,/,.,/,/,.
Cc1ccc(S(=O)(=O)c2ccc(C)cc2)cc1,.,.,.,.,.
CCc1nnc(NC(=O)CSc2nc3[nH]c(=O)cc(O)c3s2)s1,.,.,.,.,.
C[C@@H]1CCCCO[C@@H](CN(C)CC2CCCCC2)[C@@H](C)CN([C@@H](C)CO)C(=O)c2cc(NS(=O)(=O)c3ccc(F)cc3)ccc2O1,.,/,.,19,/
SMILES,ERp5 inh,HDAC3 inhib,ERAP1 HTS inh,SIRT5 inh,PDI inh
Cc1ccc(S(=O)(=O)Nc2ccc3c(c2)C(=O)N([C@H](C)CO)C[C@@H](C)[C@H](CN(C)Cc2ccc(Cl)c(Cl)c2)OCCCC[C@@H](C)O3)cc1,.,/,.,.,/
C#CCOCCOCCOCCNc1nc(N2CCN(C(=O)[C@H](Cc3cc4ccccc4[nH]3)n3cc(C(N)CC(C)C)nn3)CC2)nc(N2CCN(C(=O)[C@H](CCC(=O)O)n3cc(C(N)[C@H](C)CC)nn3)CC2)n1 (stereo partly drawn),/,.,/,/,.
Cc1onc(-c2ccccc2)c1C(=O)c1c[nH]c(C(=O)NCc2ccccn2)c1,.,.,.,19,.
CO[C@H]1CN(C)C(=O)c2ccc(NC(=O)C3CC3)cc2OC[C@H](C)N(C(=O)c2ccccc2F)C[C@H]1C,.,/,/,.,/
O=C(C[C@@H]1CC[C@H](NC(=O)Nc2cc(F)ccc2F)[C@H](CO)O1)NCCCN1CCOCC1,.,/,.,.,/
COc1cc(N=Nc2ccc(Br)cc2)cc(C=O)c1O,.,/,.,18,.
Cc1ccc(S(=O)(=O)Nc2ccc3c(c2)C(=O)N([C@H](C)CO)C[C@@H](C)[C@H](CN(C)S(=O)(=O)c2ccc(Cl)cc2)OCCCC[C@H](C)O3)cc1,.,/,.,.,/
CO[C@H]1CN(C)C(=O)c2ccc(NC(=O)C3CC3)cc2OC[C@@H](C)N(C(=O)c2ccccc2F)C[C@H]1C,.,/,.,18.4,/
O=C(NCc1ccc(F)cc1)C1CC(=O)N(C2CCCCC2)C1 (stereo not drawn),.,.,.,31,.
Cc1noc(C)c1S(=O)(=O)N(C)C[C@H]1Oc2ccc(NC(=O)Cn3cnnn3)cc2CC(=O)N([C@H](C)CO)C[C@H]1C,.,/,.,28,/
CC(=O)N1Cc2cc(C(=O)NCc3cc(F)cc(F)c3)nc(-c3cccc(C4=CCCC4)c3)c2[C@H]1CCO,.,/,.,15,/
C[C@H]1CN([C@@H](C)CO)C(=O)c2cc(NS(=O)(=O)c3cccs3)ccc2O[C@@H]1CN(C)CC1CCCCC1,.,/,.,.,/
C[C@@H]1CN([C@@H](C)CO)C(=O)Cc2cc(NS(=O)(=O)c3ccc(Cl)cc3)ccc2O[C@H]1CN(C)Cc1ccc(Cl)c(Cl)c1,.,/,.,26,/
Nc1c(C(O)(C(F)(F)F)C(F)(F)F)cc(C(O)(C(F)(F)F)C(F)(F)F)c2ccccc12,/,33,/,/,.
CCC(=O)Nc1ccc2c(c1)OC[C@H](C)N(Cc1cccnc1)C[C@H](C)[C@H](OC)CN(C)C2=O,28.6,/,.,.,/
C/C=C/c1ccc2c(c1)O[C@@H](CN(C)C(=O)c1cccc(F)c1)[C@H](C)CN([C@@H](C)CO)S2(=O)=O,.,/,.,.,/
Cc1ccc(S(=O)(=O)N2CC[C@@H]3[C@H]2c2cc(Br)ccc2N[C@@H]3CO)cc1,.,/,.,15,/
C[C@H](CO)N1C[C@H](C)[C@H](CN(C)Cc2ccc(C(F)(F)F)cc2)Oc2ccc(NS(=O)(=O)c3ccc(F)cc3)cc2CC1=O,.,/,.,.,/
O=C(Nc1ccc(F)cc1)N[C@H]1CC[C@@H](CCNS(=O)(=O)c2ccccc2F)O[C@H]1CO,.,/,.,.,/
CCS(=O)(=O)N1CCCCN2[C@H](C1)[C@@H](c1ccc(C#Cc3ccccc3OC)cc1)[C@@H]2CO,.,/,.,.,/
CCCC#Cc1ccc2c(c1)O[C@@H](CN(C)C(=O)Nc1ccccc1F)[C@H](C)CN([C@H](C)CO)S2(=O)=O,.,/,.,20,/

# Assay outcomes: PubChem BioAssay, Broad Institute
